In the library only some 18% were active in any assay of this set; here they are far more common.
IL1B secr inh: qHTS for Inhibitors of Inflammasome Signaling: IL-1-beta AlphaLISA Primary Screen; activity change, % at 57.5 µM; 4.7% of 360,000 active; THP-1 LPS/ATP IL-1B secretion, AlphaLISA, 16 h; hits give low values; in the data active = activity change below about -50%; inconclusive = mostly about -30% to -49%; note: % is set by controls: 0 for no effect and ±100 for the full control effect
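THP-1 cells pretreated 1 hr with compounds (up to 57.5 uM final), then stimulated with LPS (250 ng/mL final) plus ATP (1.25 mM final); secreted IL-1B measured by AlphaLISA after 16 hr, decreased signal indicating inhibition.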
DT40 TDP1 no CPT: qHTS for Inhibitors of human tyrosyl-DNA phosphodiesterase 1 (TDP1): qHTS in cells in absence of CPT; DT40 Tdp1-/- hTDP1 cells, no CPT, ATP luminescence, 48 h; Potency, µM (top dose mostly 46.2 µM), inactives show at the highest dose activity change, negative = growth inhibition, usual class: inhibitors; 15% of 420,000 active; AID 686978, 2013; note: potency is the fitted concentration of half-maximal effect; % is set by controls: 0 for no effect and ±100 for the full control effect; nearly all actives have a fitted effect of over 55% in size
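Chicken DT40 Tdp1-/- cells stably complemented with human TDP1 were seeded at 400 cells/well with DMSO in place of 20 nM camptothecin. After compound pinning, cells grew at least 48 hr at 37 °C; viability read by CellTiter-Glo luminescence.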
DT40 TDP1 CPT: qHTS for Inhibitors of human tyrosyl-DNA phosphodiesterase 1 (TDP1): qHTS in cells in presence of CPT. chicken DT40 Tdp1-/-;hTDP1 cells + 20 nM CPT, ATP luminescence, 48 h. Potency, µM (titrated, usually from 46.2 µM), inactives show top-dose activity change, negative = growth inhibition, actives largely listed as inhibitors. 12% of 420,000 active. AID 686979, 2013; note: potency is the fitted concentration of half-maximal effect; % is set by controls: 0 for no effect and ±100 for the full control effect; nearly all actives have a fitted effect of over 55% in size
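Cell growth measured by CellTiter-Glo luminescence after a minimum 48 h, 37 C compound exposure with 20 nM CPT in Tdp1-knockout DT40 cells stably expressing hTDP1, seeded 400/well; qHTS titration format.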
TGFb inhibitor: qHTS for Inhibitors of TGF-b; HepG2 CAGA-GFP TGF-b/SMAD3 reporter, GFP fluorescence, 18 h; TGF-beta stimulated, 500 pg/mL final; Potency, µM (series often up to 46.1 µM), for inactives: at the highest dose activity, negative = inhibition, usual class: inhibitors; 1.2% of 410,000 active; AID 588855, 2011; note: potency is the fitted concentration of half-maximal effect; % is set by controls: 0 for no effect and ±100 for the full control effect; nearly all actives have a fitted effect of over 65% in size
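Cell-based qHTS in HEPG2 carrying a CAGA-GFP Smad reporter; compounds added before 500 pg/mL final TGF-beta, 18 h incubation at 37 degrees C, GFP fluorescence quantified per cell by imaging cytometry.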
TDP1 block: qHTS Assay for Inhibitors of Tyrosyl-DNA Phosphodiesterase (TDP1); Tyrosyl-DNA phosphodiesterase 1 (Homo sapiens), Q9NUW8; recombinant TDP1, AlphaScreen DNA substrate cleavage; Potency, µM (highest dose often 130 µM), without a hit: top-dose activity change, negative = inhibition, most hits filed as inhibitors; 0.28% of 350,000 active; note: potency is the fitted concentration of half-maximal effect; % is set by controls: 0 for no effect and ±100 for the full control effect; nearly all actives have a fitted effect of over 40% in size
Target sequence (Q9NUW8 whole entry, looked up): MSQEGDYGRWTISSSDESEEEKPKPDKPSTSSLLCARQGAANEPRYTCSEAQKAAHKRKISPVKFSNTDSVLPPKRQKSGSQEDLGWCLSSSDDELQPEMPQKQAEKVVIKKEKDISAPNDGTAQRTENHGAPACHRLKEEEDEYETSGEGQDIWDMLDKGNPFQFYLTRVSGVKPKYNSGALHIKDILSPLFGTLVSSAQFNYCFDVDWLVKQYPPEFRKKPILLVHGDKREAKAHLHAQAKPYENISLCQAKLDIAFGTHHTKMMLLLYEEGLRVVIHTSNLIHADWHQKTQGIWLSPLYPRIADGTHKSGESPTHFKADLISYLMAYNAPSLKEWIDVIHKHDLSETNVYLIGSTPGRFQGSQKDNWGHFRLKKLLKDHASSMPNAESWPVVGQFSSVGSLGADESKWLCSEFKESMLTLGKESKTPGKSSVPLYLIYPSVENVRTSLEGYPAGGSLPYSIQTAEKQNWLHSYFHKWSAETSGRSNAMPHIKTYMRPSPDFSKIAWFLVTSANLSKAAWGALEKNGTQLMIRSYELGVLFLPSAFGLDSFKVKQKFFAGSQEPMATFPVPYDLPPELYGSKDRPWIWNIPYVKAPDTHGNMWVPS
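AlphaScreen read-out: signal falls as enzyme removes the 3' tyrosine-FITC from a 5'-biotinylated DNA oligo (15 nM, 5 min, RT). Enzyme was E. coli-made recombinant Tdp1 at 1 nM, exposed to compound for 15 min beforehand; beads 10 ug/ml, 10 min.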
HepG2 viability: qHTS for Inhibitors of TGF-b: Cytotox Counterscreen; HepG2 CAGA-GFP viability, ATP luminescence, 18 h; Potency, µM (titrated, usually from 46.1 µM), without a hit: at the highest dose activity change, negative = cytotoxicity, actives largely listed as cytotoxic; 0.76% of 410,000 active; AID 588856, 2011; note: potency is the fitted concentration of half-maximal effect
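CellTiter-Glo luminescence gave cytotoxicity after 18 hours at 37 degrees C. The cells were HepG2 CAGA-GFP in 1% FBS DMEM, stimulated with 500 pg/mL TGF-beta after compound addition. %Activity was normalised to no-cell wells (complete cell-killing) and DMSO (no toxicity), and curves were fitted and classified.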
* hit, by the source's call; ? = inconclusive; . = no result shown; [ ] = remark or other dose. Unless noted, calls come from the whole dose curve; as a rule, active = well fitted curve in the direction sought with a large enough effect; inconclusive = small, poorly fitted or top-dose-only effect, or another doubt; inactive = no such curve, though single readings can be large; an effect the other way counts as inactive or inconclusive.

SMILES | IL1B secr inh | DT40 TDP1 no CPT | DT40 TDP1 CPT | TGFb inhibitor | TDP1 block | HepG2 viability
Cc1cccc(Nc2nc(N)nc(CCl)n2)c1C | . | 16µM* | 10µM* | 14µM* | 8% | -54%
Cc1cc(OCC(=O)Nc2ccncc2)ccc1Br | -14 | 23µM* | ? | -1% | 0% | -2%
CCc1nc2c(OCCOc3ccc(F)cc3)cccn2c1N(C)C(=O)C(C)C | -8 | 16µM* | ? | -18% | . | 1%
O=C(c1ccc(-c2cccc([N+](=O)[O-])c2)o1)N1CCN(c2ccc([N+](=O)[O-])cc2)CC1 | 31 | 4.1µM* | 6.5µM* | 0% | 0% | 0%
COc1ccccc1C(CC(N)=O)c1ccco1 (centres undefined) | 0 | -13% | -11% | -4% | -2% | -11%
CC(=O)N(Cc1ccccc1)c1c(N)nc(N)[nH]c1=O | -103* | 0% | 8% | 29% | . | 36%
CS(=O)(=O)c1ccc(Oc2ccc(-c3nnco3)cc2)c([N+](=O)[O-])c1 | -21 | -15% | -19% | 8% | 6% | 21%
CN(C)S(=O)(=O)c1ccc(Cl)c(C(=O)Nc2cccc([N+](=O)[O-])c2)c1 | -25 | 21µM* | 18µM* | ? | -5% | -28%
O=C(c1ccco1)N1CCN(C2CN(CCc3ccccc3)S(=O)(=O)C2)CC1 (centres undefined) | 19 | ? | -27% | -1% | . | -2%
CCN(C[C@H]1N[C@@](Cc2ccccc2)(C(=O)OC)[C@H]2C(=O)N(Cc3ccccc3)C(=O)[C@@H]12)S(=O)(=O)c1ccc(-c2ccccc2)cc1 | -5 | -12% | -14% | -8% | 0% | -18%
S=C(NCCCN1CCOCC1)NN=C1c2ccccc2-c2ccccc21 | -14 | 5.8µM* | 5.8µM* | ? | . | -26%
COc1ccccc1NS(=O)(=O)c1cc([N+](=O)[O-])ccc1N/N=C/c1c[nH]c2ccccc12 | -81* | ? | ? | -14% | 2% | -47%
OC(c1ccc(Cl)c(F)c1)c1ncc(-c2cccc3ccccc23)[nH]1 (centres undefined) | -60* | ? | ? | ? | . | -6%
CCn1c2ccccc2c2cc(/C=C(/C#N)C(N)=S)ccc21 | 8 | 16µM* | ? | 4µM* | . | -57%
CC(=O)NC(c1ccc(C(C)C)cc1)c1ccc2cccnc2c1O (centres undefined) | 168 | 1.3µM* | 2.6µM* | ? | . | -54%
O=C(NC1CCCC1)C(c1ccc(Cl)cc1)N(Cc1ccc(F)cc1)C(=O)CCl (centres undefined) | ? | 2.6µM* | 2.6µM* | 7% | 4% | 10%
Cc1cccn2c(=O)c3cc(C(=O)NCC4CCCO4)c(=N)n(Cc4cccnc4)c3nc12 (centres undefined) | -11 | 26µM* | 18µM* | 2% | 10% | 1%
CCCCn1c(=NC(C)=O)c(C#N)cc2c(=O)n3cccc(C)c3nc21 | 60 | 18µM* | -29% | -6% | . | 3%
CCOc1ccc(NC(=O)CC2C(=O)N(c3cccc(C)c3)C(=O)N2Cc2ccco2)cc1 (centres undefined) | . | ? | ? | -5% | 8% | -2%
Cc1nc2cc(-c3ccccc3)nn2c(C)c1CCC(=O)NCc1ccco1 | -3 | -19% | -3% | -14% | -4% | 5%
C#CCOc1ccc(C2C3=C(CCCC3=O)N(CC(=O)O)C3=C2C(=O)CCC3)cc1Br | 19 | -15% | -6% | 6% | . | 1%
COc1ccc(-c2nc3cnc(N4CCOCC4)nc3n(CCc3ccccc3)c2=O)cc1 | . | 18% | -4% | . | . | .
O=C1NC[C@@H](CCCCN2CCN(CCC3CCCCC3)C(=O)C2=O)N(Cc2ccccc2)C1=O | -1 | -10% | -6% | . | . | .
CCOc1cc(NC(=S)Nc2cccc(OC)c2)c(OCC)cc1NC(=O)c1ccc(C)cc1 | 5 | 21µM* | ? | 14% | 10% | 0%
COc1ccc(/C=N/N(C)C2=NS(=O)(=O)c3ccccc32)cc1 | -6 | -4% | 9% | -8% | . | 6%
SMILES | IL1B secr inh | DT40 TDP1 no CPT | DT40 TDP1 CPT | TGFb inhibitor | TDP1 block | HepG2 viability
CCc1cc2c(=O)nc3n(c2s1)Cc1ccccc1/C3=C(/O)c1ccccc1Cl | -16 | 8.2µM* | 8.2µM* | 11% | 6% | 5%
CC(=O)Nc1nc(C)c(Oc2ccc(C)cc2)c(=O)[nH]1 | 17 | -2% | -17% | 6% | ? | 17%
O=C(Cc1coc2cc(O)ccc12)N1CCN(S(=O)(=O)c2ccc(Br)cc2)CC1 | ? | 23µM* | ? | -30% | . | -5%
CCCCCCCCCCCCCCC(C(=O)O)C(O)(CC(=O)OC)C(=O)O (centres undefined) | . | 8.2µM* | 10µM* | . | 8%[56.1 µM] | .
CCOC(=O)CSC1=C(C#N)C(c2ccc3c(c2)OCO3)CC(=O)N1 (centres undefined) | -8 | 21µM* | ? | -16% | 7% | 6%
Cc1ccc(C(=O)Nc2ccc3nc(N4CCCCC4)cc(C)c3c2)cc1F | . | 23µM* | ? | 1% | -3% | 2%
CCCCC1CCC(C(=O)N(C)CC(=O)Nc2cccc(F)c2)CC1 (centres undefined) | 0 | ? | ? | 14% | -1% | -18%
CC1CCCC(NC(=O)COC(=O)/C=C/c2ccc([N+](=O)[O-])cc2)C1C (centres undefined) | 8 | -26% | ? | -4% | 0% | -1%
